Laboratory results as given in PubChem BioAssay (EPA / NIEHS).
Active and inactive are the calls of the source. How the source made its calls: active means hit-call score of the fitted dose curve at least 0.9, where 1 is the maximum; inactive means score below 0.9.

Assays:
[1] = target: Bile acid receptor (Homo sapiens) (UniProt Q96RI1); assay: ATG_IR1_CIS: Attagene CIS-FACTORIAL HepG2 Assay for human Nuclear Receptor Subfamily 1 Group H Member 4 (NR1H4), IR1 submotif (AID 2282946); conditions: IR1 reporter transcription, actives raise or lower the signal
Outline: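 Transient MRTU transfection, HepG2; 24 h dosing; RNA → RT-PCR → 6-FAM primer extension → HpaI digest → capillary electrophoresis fluorescence. Gain/loss of signal fitted relative to DMSO.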

[2] = ATG_ISRE_CIS: Attagene CIS-FACTORIAL HepG2 Assay for human Interferon Regulatory Factor 1 (IRF1) binding to an Interferon-Stimulated Response Element (ISRE) (AID 2282948); conditions: HepG2 ISRE cis-reporter (Attagene), mRNA transcription readout; actives raise or lower the signal
Outline: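 Cell-based cis-reporter assay; HepG2; 24 h exposure; reporter mRNA by RT-PCR plus capillary electrophoresis fluorescence; activity in either direction scored relative to DMSO.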

[3] = ATG_M_32_CIS: Attagene CIS-FACTORIAL HepG2 Assay for M32 Transcription Factor (Internal Marker) (AID 2282949); conditions: HepG2 Attagene cis-factorial M32 reporter, mRNA; actives raise or lower the signal;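 further: background control marker of the multiplexed CIS panel rather than a real target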
Outline: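 Fluorescent capillary electrophoresis peaks of HpaI-digested, FAM-labelled RT-PCR reporter products give the signal. Source: transiently transfected human liver HepG2 cells, 24 h after chemical dosing; bidirectional fitting against DMSO.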

[4] = ATG_M_06_CIS: Attagene CIS-FACTORIAL HepG2 Assay for M06 Transcription Factor (Internal Marker) (AID 2282950); conditions: HepG2 Attagene CIS-FACTORIAL M06 internal marker reporter; actives raise or lower the signal
Outline: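 Fluorescence-labelled RT-PCR products from cis-promoter reporter units, cut with HpaI and resolved by capillary electrophoresis, give the signal. Cells are human HepG2, dosed for 24 h. Serves as background control, fitted relative to DMSO.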

[5] = target: Hypoxia-inducible factor 1-alpha (Homo sapiens) (UniProt Q16665); assay: ATG_HIF1a_CIS: Attagene CIS-FACTORIAL HepG2 Assay for human Hypoxia Inducible Factor 1 (HIF1A) (AID 2282951); conditions: HepG2 Attagene cis-factorial HIF1a reporter transcription; actives raise or lower the signal
Outline: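 Transient MRTU transfection of human HepG2 liver cells, 24 h compound treatment, then total RNA isolation, oligo(dT) reverse transcription, PCR amplification, fluorescent labelling and capillary electrophoresis of reporter fragments. Gain or loss relative to DMSO.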

[6] = target: Hepatocyte nuclear factor 6 (Homo sapiens) (UniProt Q9UBC0); assay: ATG_HNF6_CIS: Attagene CIS-FACTORIAL HepG2 Assay for human Hepatocyte Nuclear Factor 6 (HNF6) (AID 2282952); conditions: HepG2 Attagene cis-factorial HNF6 reporter transcription; actives raise or lower the signal
Outline: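 Cells are HepG2 carrying transiently transfected cis-promoter reporter units. Treatment lasts 24 h, after which reporter transcripts are reverse-transcribed, amplified, FAM-labelled and sized by capillary electrophoresis. DMSO serves as baseline.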

[7] = target: Heat shock factor protein 1 (Homo sapiens) (UniProt Q00613); assay: ATG_HSE_CIS: Attagene CIS-FACTORIAL HepG2 Assay for human Heat Shock Transcription Factor 1 (HSE) (AID 2282953); conditions: HepG2 HSE cis-reporter, Attagene RNA transcription; actives raise or lower the signal
Outline: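 After a 24 h incubation with test chemical, transfected HepG2 cells were harvested for RNA; reporter transcripts were measured by RT-PCR and capillary electrophoresis. Values reflect gain or loss of signal relative to DMSO.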

[8] = ATG_MRE_CIS: Attagene CIS-FACTORIAL HepG2 Assay for human Metal Responsive Element (MRE) (AID 2282954); conditions: HepG2 MRE cis-reporter transcription, Attagene multiplex; actives raise or lower the signal
Outline: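 Step one: transfect HepG2 with cis-regulated reporter units. Step two: dose 24 h. Step three: isolate RNA, RT-PCR, 6-FAM label, HpaI digest, capillary electrophoresis. Fit bidirectionally to DMSO.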

[9] = ATG_PBREM_CIS: Attagene CIS-FACTORIAL HepG2 Assay for human Phenobarbital-responsive Enhancer Module (PBREM) (AID 2282955); conditions: HepG2 PBREM cis-reporter, Attagene multiplexed transcription; actives raise or lower the signal
Outline: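 Endogenous transcription factors in human liver HepG2 cells drive a PBREM cis-element reporter, whose transcript level after 24 h treatment is quantified by RT-PCR with capillary electrophoresis; activity fitted in both directions against DMSO.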

[10] = ATG_GRE_CIS: Attagene CIS-FACTORIAL HepG2 Assay for human Glucocorticoid Response Elements (GRE) (AID 2282947); conditions: HepG2 GRE cis-reporter, Attagene multiplex mRNA; actives raise or lower the signal
Outline: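 Following 24 h chemical exposure of transiently transfected HepG2 cells, total RNA was reverse-transcribed and reporter cDNA amplified, fluorescently labelled and sized by capillary electrophoresis. Signal gain or loss was fitted relative to DMSO vehicle.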

Measured: AC50

Sequence of Hypoxia-inducible factor 1-alpha (Homo sapiens) (Q16665 whole entry, looked up, the tested form may be a part): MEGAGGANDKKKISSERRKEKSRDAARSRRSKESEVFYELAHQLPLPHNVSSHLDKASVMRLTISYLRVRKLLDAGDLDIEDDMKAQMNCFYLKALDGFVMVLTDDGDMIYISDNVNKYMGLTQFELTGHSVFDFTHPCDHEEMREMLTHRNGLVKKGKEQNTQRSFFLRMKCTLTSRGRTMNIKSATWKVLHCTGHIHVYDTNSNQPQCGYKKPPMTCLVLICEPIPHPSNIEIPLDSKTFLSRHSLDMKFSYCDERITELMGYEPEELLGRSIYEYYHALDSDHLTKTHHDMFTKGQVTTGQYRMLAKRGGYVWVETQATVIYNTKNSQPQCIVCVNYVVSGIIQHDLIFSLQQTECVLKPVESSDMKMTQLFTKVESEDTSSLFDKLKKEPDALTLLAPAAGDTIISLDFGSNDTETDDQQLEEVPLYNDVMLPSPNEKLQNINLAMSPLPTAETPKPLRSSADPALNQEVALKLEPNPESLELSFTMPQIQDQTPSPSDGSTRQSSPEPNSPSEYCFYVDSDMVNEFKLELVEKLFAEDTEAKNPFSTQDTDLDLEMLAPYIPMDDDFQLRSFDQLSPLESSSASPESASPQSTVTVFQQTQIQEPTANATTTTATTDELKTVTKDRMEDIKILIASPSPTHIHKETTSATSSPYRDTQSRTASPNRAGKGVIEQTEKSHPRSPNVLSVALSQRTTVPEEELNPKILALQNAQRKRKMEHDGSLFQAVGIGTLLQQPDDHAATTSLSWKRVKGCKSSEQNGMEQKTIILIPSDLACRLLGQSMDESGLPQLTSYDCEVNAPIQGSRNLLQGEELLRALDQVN
Sequence of Bile acid receptor (Homo sapiens) (Q96RI1 whole entry, looked up): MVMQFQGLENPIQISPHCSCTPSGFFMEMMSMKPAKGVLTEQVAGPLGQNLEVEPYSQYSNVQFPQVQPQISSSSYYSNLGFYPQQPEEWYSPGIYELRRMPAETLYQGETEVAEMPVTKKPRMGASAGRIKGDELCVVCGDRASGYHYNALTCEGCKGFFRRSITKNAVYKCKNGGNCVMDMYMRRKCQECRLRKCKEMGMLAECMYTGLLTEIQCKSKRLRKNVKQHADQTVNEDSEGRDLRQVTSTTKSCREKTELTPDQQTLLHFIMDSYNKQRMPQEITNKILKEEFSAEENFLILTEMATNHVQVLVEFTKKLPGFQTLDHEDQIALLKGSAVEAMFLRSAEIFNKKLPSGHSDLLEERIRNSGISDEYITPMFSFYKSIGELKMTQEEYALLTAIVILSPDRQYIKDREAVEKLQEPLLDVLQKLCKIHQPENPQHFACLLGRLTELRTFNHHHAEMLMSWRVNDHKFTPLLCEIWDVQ
Sequence of Hepatocyte nuclear factor 6 (Homo sapiens) (Q9UBC0 whole entry, looked up): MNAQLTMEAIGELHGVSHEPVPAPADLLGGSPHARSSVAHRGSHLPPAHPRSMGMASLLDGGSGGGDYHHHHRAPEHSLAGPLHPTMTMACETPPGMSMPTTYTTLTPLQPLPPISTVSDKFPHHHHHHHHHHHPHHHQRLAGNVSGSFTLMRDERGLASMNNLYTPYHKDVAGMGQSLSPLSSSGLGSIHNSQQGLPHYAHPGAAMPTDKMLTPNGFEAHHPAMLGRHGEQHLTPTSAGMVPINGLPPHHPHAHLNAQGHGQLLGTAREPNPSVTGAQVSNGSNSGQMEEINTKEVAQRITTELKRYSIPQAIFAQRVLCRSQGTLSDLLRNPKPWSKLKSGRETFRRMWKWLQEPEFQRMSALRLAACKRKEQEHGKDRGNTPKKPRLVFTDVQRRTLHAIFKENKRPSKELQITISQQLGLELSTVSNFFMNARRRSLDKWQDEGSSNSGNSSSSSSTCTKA
Sequence of Heat shock factor protein 1 (Homo sapiens) (Q00613 whole entry, looked up): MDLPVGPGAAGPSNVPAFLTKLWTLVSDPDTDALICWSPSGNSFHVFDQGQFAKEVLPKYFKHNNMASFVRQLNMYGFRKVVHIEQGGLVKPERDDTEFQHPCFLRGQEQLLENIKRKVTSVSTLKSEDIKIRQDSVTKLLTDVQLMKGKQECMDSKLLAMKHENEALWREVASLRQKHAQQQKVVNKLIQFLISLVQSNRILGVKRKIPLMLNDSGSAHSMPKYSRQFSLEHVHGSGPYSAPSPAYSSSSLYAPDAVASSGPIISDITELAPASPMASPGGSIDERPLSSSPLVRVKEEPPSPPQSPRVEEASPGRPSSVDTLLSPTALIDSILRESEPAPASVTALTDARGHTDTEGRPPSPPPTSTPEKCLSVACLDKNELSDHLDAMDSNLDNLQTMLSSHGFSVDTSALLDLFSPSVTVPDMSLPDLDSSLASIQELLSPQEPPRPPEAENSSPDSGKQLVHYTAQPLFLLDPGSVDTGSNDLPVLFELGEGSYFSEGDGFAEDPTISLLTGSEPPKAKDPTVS

C=Cc1ccc(C(C)(C)C)cc1
not listed: [10]
inactive: all other assays above

OCCOCCN1CCN(C2=Nc3ccccc3Sc3ccccc32)CC1
active: [2] 152 µM | [8] 71.7 µM
not listed: [9] | [10]
inactive: all other assays above

C=C(C)C(=O)OCCOC1CC2CC1C1C=CCC21 (centres undefined)
not listed: [10]
inactive: all other assays above

C=C1CC[C@H](O)C/C1=C/C=C1\CCC[C@]2(C)[C@@H]([C@H](C)/C=C/[C@H](C)C(C)C)CC[C@@H]12
not listed: [3] | [5]
inactive: all other assays above

O=C1OC(=O)c2c(Cl)c(Cl)c(Cl)c(Cl)c21
not listed: [10]
inactive: all other assays above

C#CC(C)N(C)C(=O)Nc1ccc(Cl)cc1 (centres undefined)
not listed: [8] | [10]
inactive: all other assays above

CCC1(C)NC(=O)NC1=O (centres undefined)
not listed: [7] | [9] | [10]
inactive: all other assays above

O=C1CCCC=CCCCCCCCCCC1
active: [2] 41.2 µM | [7] 63 µM
not listed: [8] | [10]
inactive: all other assays above

COc1cc([C@@H]2c3cc4c(cc3[C@@H](O[C@@H]3O[C@@H]5CO[C@@H](C)O[C@H]5[C@H](O)[C@H]3O)[C@H]3COC(=O)[C@H]23)OCO4)cc(OC)c1O
not listed: [10]
inactive: all other assays above

COc1ccccc1[N+](=O)[O-]
not listed: [10]
inactive: all other assays above

FC(F)(F)COCC(F)(F)F
not listed: [3] | [4]
inactive: all other assays above

CC(=O)c1ccccn1
not listed: [8] | [10]
inactive: all other assays above

CC(C)CCOC(=O)c1ccccc1
not listed: [5] | [10]
inactive: all other assays above

C[Si]1(C)O[Si](C)(C)O[Si](C)(C)O1
not listed: [10]
inactive: all other assays above

CC(C)CC(C)CC(O)CC(C)C (centres undefined)
not listed: [10]
inactive: all other assays above

C[Si](C)(C)O[Si](C)(C)C
not listed: [9] | [10]
inactive: all other assays above

C=C(C)C(=O)OCCOCCOCCOCCOC(=O)C(=C)C
not listed: [10]
inactive: all other assays above

CCCCC(CC)(CO)CO
not listed: [10]
inactive: all other assays above

COc1ccc(COC(C)=O)cc1
not listed: [10]
inactive: all other assays above

CN(C)CCOC(C)(c1ccccc1)c1ccccn1 (centres undefined)
not listed: [5] | [10]
inactive: all other assays above

O=C(O)CCCCCCCCCCCC(=O)O
not listed: [9] | [10]
inactive: all other assays above

O=C1NC2NC(=O)NC2N1 (centres undefined)
not listed: [9] | [10]
inactive: all other assays above

O=C(O)COCC(=O)O
not listed: [3] | [4]
inactive: all other assays above

CC1CCC(C(C)C)C(O)C1 (centres undefined)
not listed: [7] | [8] | [10]
inactive: all other assays above

CCCCOC(=O)CCCCCCCC(=O)OCCCC
not listed: [10]
inactive: all other assays above

c1ccc2[nH]cnc2c1
not listed: [10]
inactive: all other assays above

COS(=O)(=O)O
not listed: [7] | [10]
inactive: all other assays above

c1ccc(CCc2ccccc2)cc1
not listed: [4] | [10]
inactive: all other assays above
